# Hit rate of the full screen: of about 16,000 compounds, about 4,000 (25%) were called active. Inconclusive results (about 26%) are left out. Only a sample is shown. Values without a mark were called inactive. The call rests on the fitted dose curve; in most records, active means well fitted curve in the direction sought with a large enough effect; inconclusive means small, poorly fitted or top-dose-only effect, or effect the other way; inactive means no such curve, though single readings can be large or run the other way.
# Target: Cytochrome P450 2C9 (Homo sapiens) (UniProt P11712)
# Experiment: Cytochrome panel assay with activity outcomes
# Details: recombinant CYP, pro-luciferin dealkylation, luminescence, p450-cyp2c9; series mostly up to 57.1 µM; activity, negative = inhibition: at the top concentration
# On the % scale 0 is the no-effect control and ±100 the full control effect.
# Chain of Cytochrome P450 2C9 (Homo sapiens) (P11712 whole entry, looked up): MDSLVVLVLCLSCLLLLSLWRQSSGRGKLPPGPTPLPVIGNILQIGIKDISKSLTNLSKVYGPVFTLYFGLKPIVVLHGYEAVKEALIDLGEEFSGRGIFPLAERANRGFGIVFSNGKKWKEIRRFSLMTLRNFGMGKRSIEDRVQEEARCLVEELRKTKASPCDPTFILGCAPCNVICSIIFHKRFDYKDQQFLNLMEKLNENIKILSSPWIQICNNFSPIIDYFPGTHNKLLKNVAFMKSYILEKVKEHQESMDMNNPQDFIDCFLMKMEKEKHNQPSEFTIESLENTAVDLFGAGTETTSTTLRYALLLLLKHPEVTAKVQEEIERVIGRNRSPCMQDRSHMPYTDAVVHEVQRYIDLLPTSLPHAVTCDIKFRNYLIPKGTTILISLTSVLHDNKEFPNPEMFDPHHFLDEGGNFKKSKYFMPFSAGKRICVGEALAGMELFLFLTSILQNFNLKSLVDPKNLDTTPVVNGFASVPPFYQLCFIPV
SMILES,"activity, negative = inhibition",AC50
Nc1nc(-c2ccccc2)c(-c2ccccc2)c(-c2nc(N)nc(-c3ccccc3)c2-c2ccccc2)n1,-3.1% [at 11.4 µM],–
Cc1c(Cl)cccc1NC(=O)c1ccc(-n2ccnc2)nc1,–,0.0794 µM (active)
Fc1ccc(CSc2ncnc3sc4c(c23)CCCC4)cc1,–,11.2 µM (active)
CCCCCCCCCCCCCCCC(=O)C(F)(F)F,20.8%,–
Cc1nc(Cl)c(C#N)cc1-c1ccccc1,–,10 µM (active)
C[C@H]1[C@H](C)OC(=O)C[C@H](O)C[C@H](O)C[C@H](O)CC[C@H](O)[C@H](O)CC(=O)C[C@H](O)[C@H](C(=O)O)[C@H](O)C[C@H](O[C@@H]2O[C@@H](C)[C@H](O)[C@@H](N)[C@@H]2O)C=CC=CC=CC=CCCC=CC=C[C@@](C)(O)[C@H]1O,14.1% [at 11.4 µM],–
CCOC(=O)C1=C(O)/C(=C/c2cc(OC)c(OC)c(OC)c2)N=C1C,-28.9%,–
CCOC(=O)Cn1nc(C)n(-c2ccc(C)cc2)c1=O,6.95%,–
CN(C)CCCNc1c(C(=O)O)cnc2c1cnn2C,12.5%,–
Cn1cc(-c2nc3cnc(N4CCOCC4)nc3n(C3CC3)c2=O)c2ccccc21,-6.78%,–
CO[C@H]1COC(=O)CCC[C@H](C)[C@H](OC)COC(=O)C/C=C\[C@@H]1C,25.3% [at 11.4 µM],–
O=C1[C@@H]2[C@H]3[C@H](O)[C@H](O)C/C(=N/OC[C@@H](O)COCc4ccco4)[C@H]3CC[C@H]2C(=O)N1c1ccc(F)cc1F,-12.6% [at 11.4 µM],–
O=S(=O)(NCc1cccnc1)c1ccc(Cl)nc1,-12.7%,–
O=C(Nc1ncc(Cc2cccc(Cl)c2)s1)c1cccs1,–,11.2 µM (active)
O=C(NC(=S)Nc1cccc(Cl)c1N1CCCCC1)c1ccco1,–,5.01 µM (active)
CCCC[C@H](CC)CN1CN(C[C@@H](CC)CCCC)CC(C)(N)C1,-3.68% [at 25.6 µM],–
CN(C)[C@@H]1C(=O)C(C(N)=O)=C(O)[C@]2(O)C(=O)C3=C(O)c4c(O)ccc(Cl)c4[C@H](O)[C@H]3C[C@@H]12,-18.6%,–
Cc1cnc(CNc2ncncc2-c2ccoc2)cn1,6.74% [at 2.29 µM],–
CC(N)=NCCCC[C@H](N)C(=O)O,5.68%,–
CCSc1nnc2n(N)c(=O)c3ccccc3n12,-10.6%,–
CCCCc1n[nH]c2c1/C(=N/O)CC(c1ccccc1)C2 (stereo not drawn),–,2 µM (active)
CC(C)(C)C(=O)N(CCN(C(=O)C(C)(C)C)c1ccccc1)c1ccccc1,–,15.8 µM (active)
COCCCNC(=O)C1CC(=O)N(Cc2ccc(OC)cc2)C1 (stereo not drawn),7.71%,–
CC1(C)O[C@@H]2C[C@H]3[C@H]4C[C@H](F)C5=CC(=O)C=C[C@@]5(C)[C@@H]4[C@H](O)C[C@]3(C)[C@]2(C(=O)CO)O1,-11.4% [at 25.6 µM],–

SMILES,"activity, negative = inhibition",AC50
Cc1ccc2nc(Nc3ccccc3O)nc(-c3ccccc3)c2c1,–,8.91 µM (active)
O=C(c1csnn1)N1CCC2(CC1)CN(Cc1cc(C(F)(F)F)cc(C(F)(F)F)c1)C2,–,inactive
O=C(NCCCn1ccnc1)Nc1ccc(Cl)cc1,–,0.316 µM (active)
COCCNC(=O)c1ccc2c(c1)nc(C)n2-c1cc(OC)c(OC)c(OC)c1,12.1%,–
N#Cc1cccc(-c2nc(NCc3cccs3)c3ccccc3n2)c1,-13.5% [at 2.29 µM],–
Cc1[nH]c2c(C)ccc(C)c2c1CC(=O)O,-16.5% [at 11.4 µM],–
OCCCSCCO,11.5% [at 11.4 µM],–
CC(C)NC[C@@H](O)COc1ccccc1-n1cccc1,6.41%,–
COC(=O)c1cc(C#N)c(NCc2ccc(Cl)cc2Cl)nc1C,27.9%,–
Oc1ccc(Cn2c(-c3ccc(O)cc3)nc3ccccc32)cc1,9.3% [at 11.4 µM],–
Cc1ccc(SCCNC(=O)c2ccc(C)c(S(=O)(=O)Nc3ccccc3C)c2)cc1,–,4.47 µM (active)
COc1cccc(CC(C(=O)Nc2cc(C)ccc2C)c2nn[nH]n2)c1OC (stereo not drawn),-15.9%,–
COc1cccc(-c2nccc(NCc3ccc(OC)cc3OC)n2)c1,-22.3% [at 2.29 µM],–
COc1ccc(O[C@H]2C=C[C@@H](c3ccccc3)O[C@H]2COC(=O)CC/C(C)=N\O[C@@H](C)CN2CCCCc3nc(C)c(C)cc32)cc1,-28.1% [at 11.4 µM],–
COc1ccccc1/C=C/C=N/N1CCN(Cc2cccc3ccccc23)CC1,25.5%,–
O=C(CCCCCn1c(=O)[nH]c2ccsc2c1=O)NCc1ccc2c(c1)OCO2,–,4.47 µM (active)
Cc1cccc(NC(=O)C2(c3ccccc3)CC2(Cl)Cl)c1 (stereo not drawn),–,2 µM (active)
O=C(Nc1cccc2nsnc12)c1ccc(-c2cccc(Cl)c2)o1,-23.8%,–
Cc1c(Cl)cccc1Nc1ccccc1C(=O)O,–,3.16 µM (active)
Cc1ccc(/C=C/C2=Cc3c(sc(NC(=O)CSc4n[nH]c(N)n4)c3C#N)C(C)(C)C2)o1,–,2.82 µM (active)
O=C(O)NCC1CCCCC1 (tested in a mixture with another compound),-18.2% [at 11.4 µM],–
Cn1c(=O)cc(OCCCC(=O)Nc2cccnc2)c2ccccc21,-3.72%,–
O=C(Cc1csc(Nc2nc(=S)[nH]c3ccccc23)n1)NCc1cccc(Cl)c1,–,0.0631 µM (active)
CC(C)N1CCN(c2ccc(OC[C@@H]3CO[C@@](Cn4cncn4)(c4ccc(Cl)cc4Cl)O3)cc2)CC1,-13% [at 25.6 µM],–

SMILES,"activity, negative = inhibition",AC50
COc1ccc(C(=O)N2CCC[C@@]3(CCN(c4cccc(-c5ccccc5)c4)C3)C2)cc1,-25.3%,–
CO[C@@H]1COC(=O)CC=C[C@@H](C)[C@@H]2C=C[C@H](O)[C@@H](COC(=O)C/C=C\[C@H]1C)O2,10.7% [at 11.4 µM],–
Nc1ncnc2c([C@@H]3O[C@@H](CO)[C@H](O)[C@@H]3O)nsc12,-6.07% [at 11.4 µM],–
CC(=O)Nc1nnc(CCN2CCCCC2)s1,–,inactive
CC(C)/C(=N/[N+](C)(C)C)c1ccccc1,9.65% [at 11.4 µM],–
CCC(c1nnnn1CCOC)N1CCN(C(=O)c2ccco2)CC1 (stereo not drawn),-40.7%,–
CCOC(=O)c1cnc2c(cnn2C)c1NCCCN(C)C,-2.53%,–
CC(CCC(=O)O)(c1cc(Br)c(O)c(Br)c1)c1cc(Br)c(O)c(Br)c1,–,3.16 µM (active)
Cc1ccccc1-c1cc(NCCN2CCOCC2)ncn1,18.6% [at 2.29 µM],–
CC(=O)Nc1sc2c(c1CN1CCN(C)CC1)CCCC2,-27.7%,–
CN1CC[C@@]2(CCCN(C(=O)c3cccn3C)C2)C1,11.5%,–
COc1ccc(/C=C2\OC(=O)c3c(OC)cccc32)cc1OC,-28.5%,–
CC(C)=NNc1ncnc2nc[nH]c12,-11.9% [at 11.4 µM],–
COC(=O)c1[nH]c2ccc(Br)cc2c1NC(=O)CN1CCCc2ccccc21,–,0.891 µM (active)
COc1cc(C2C(C#N)=C(N)N(Nc3ccccc3)C3=C2C(=O)CC(C)(C)C3)ccc1OCc1cccc(F)c1 (stereo not drawn),–,3.98 µM (active)
CC(=O)NCCNc1ncncc1-c1ccccc1C(F)(F)F,-11.4% [at 2.29 µM],–
COc1ccc2nc(SCC(=O)NN)cc(C)c2c1,12.8%,–
Cc1ccc(-c2cc(C(=O)NN=C3CCCC3)c3ccccc3n2)cc1,–,12.6 µM (active)
CC1(C)CC2(CC(c3cccs3)c3cc(Cl)c(O)cc3O2)NC(=S)N1 (stereo not drawn),–,1 µM (active)
Cn1cc(-c2nc3cncnc3n(-c3ccccc3)c2=O)c2ccccc21,-9.34%,–
CC(C)NC(=O)N1CCCC2(CCN(C(=O)c3cc(C(F)(F)F)cc(C(F)(F)F)c3)CC2)C1,-6.66%,–
COc1ccc2c(c1)c(=O)oc1c(C)c(OCC(=O)N3CCc4ccccc4C3)ccc12,–,1 µM (active)
O=C(O)CCC(=O)c1ccc2ccc3cccc4ccc1c2c34,4.8% [at 11.4 µM],–
Cc1ccc(N2C(=O)CSC2c2cccnc2)cc1F (stereo not drawn),-24.7%,–

SMILES,"activity, negative = inhibition",AC50
Cc1nc2cnc(N(C)C)nc2n(-c2ccccc2)c1=O,6.91%,–
O=c1c2ccccc2nc2n1CCc1c-2[nH]c2ccccc12,15.5%,–
CC[N+](CC)(CC)CCOc1ccc(/C=C\c2ccccc2)cc1,–,inactive
Cn1c(C(F)(F)F)nc2c(=O)oc3ccccc3c21,-17.9%,–
Cc1ccc(NC(=S)N2CCN(C3CCCCC3)CC2)cc1,4.46%,–
Cc1noc(C)c1-c1ccc2ncnc(NC3CCNCC3)c2c1,14.5% [at 2.29 µM],–
Clc1ccc(COn2c(-c3ccccc3)nc3ccccc32)cc1,–,10 µM (active)
CCCOc1ccc(/C=C/C(=O)Nc2ccc([N+](=O)[O-])cc2C)cc1OC,3.29%,–
COc1ccc(CCNC(=O)c2nnn(CC(=O)Nc3ccccc3C)c2N)cc1OC,–,15.8 µM (active)
CCC(=O)Nc1ccc2c(c1)C(=O)c1ccccc1C2=O,–,3.16 µM (active)
CC(C)(C)[C@@]1(O)CCN2C[C@@H]3c4ccccc4CCc4cccc(c43)[C@@H]2C1,–,1.58 µM (active)
Cc1c(NC(=O)CN2C(=O)C3C4C=CC(C4)C3C2=O)c(=O)n(-c2ccccc2)n1C (stereo not drawn),-21.2%,–
O=C(CSc1nc2ccccc2c(=O)n1CCCC(=O)N1CCCC1)NCc1ccco1,–,7.08 µM (active)
FC(F)(F)c1nc2ccccc2nc1N/N=C/c1ccc(Cl)cc1,-20.4%,–
O=C(SCc1cccc2ccccc12)c1ccc(Cl)cc1,-1.66% [at 11.4 µM],–
O=C(NOC(=O)c1cc(Br)ccc1Cl)c1cccs1,-29.8%,–
COc1ccc(-n2c(=O)c(-c3ccc(F)cc3)nc3cnc(N4CCOCC4)nc32)cc1,9.27%,–
CCN(CC)CCn1c(=S)[nH]c2cc3c(cc2c1=O)OCO3,-28.2%,–
CN(C)Cc1ccccc1-c1cc(NCc2cccs2)ncn1,12.8% [at 2.29 µM],–
COc1ccc(-c2nc3cnc(Nc4cccc(OC)c4)nc3n(CCC#N)c2=O)cc1,4.66%,–
CC(NC(=O)c1ccccc1)c1nc2ccccc2n1Cc1ccccc1F (stereo not drawn),–,5.62 µM (active)

# From PubChem BioAssay AID1851 (National Center for Advancing Translational Sciences (NCATS), 2009)
